From PubChem BioAssay (Tox21)
Results filed as inconclusive are left out. Where a call stands in place of a potency, no number is given. Activity calls are given as the source filed them. The call rests on the fitted dose curve.

system: not listed separately; assay: qHTS assay to identify small molecule agonists of the AP-1 signaling pathway (AID 1159526); details: ME-180 (cervical carcinoma) AP-1-bla reporter, beta-lactamase FRET ratio, 5 h; series mostly up to 76.8 µM

Row | SMILES | Potency | activation
1 | CCO[Si](C)(C)OCC | inactive | –
2 | C=CC(C)C#N (configuration not stated) | inactive | –
3 | COc1cccc(O)c1 | inactive | –
4 | CCOCOCC | inactive | –
5 | Cc1cnccn1 | inactive | –
6 | Clc1cc(Cl)c(-c2c(Cl)c(Cl)cc(Cl)c2Cl)cc1Cl | inactive | –
7 | Cn1cccc1 | inactive | –
8 | O=C1OC(=O)c2ccc3c4c(ccc1c24)C(=O)OC3=O | inactive | –
9 | CCCCCCCCC(C)=O | inactive | –
10 | CC1=CP(=O)(c2ccccc2)CC1 (configuration not stated) | inactive | –
11 | O=S(=O)(O)c1cc(S(=O)(=O)O)c2ccc3c(S(=O)(=O)O)cc(S(=O)(=O)O)c4ccc1c2c43 | – | -3.16% [at 15.8 µM] (inactive)
12 | CCCCCCCC(=O)OCC | inactive | –
13 | CCN(CC)c1cccc(C)c1 | inactive | –
14 | CCCCCCCCCCCCCCCCCO | – | -5.53% [at 15.8 µM] (inactive)
15 | Cc1cccc(N(C)C)c1 | inactive | –
16 | CN1CN(C)CN(C)C1 | inactive | –

Row | SMILES | Potency | activation
17 | CC1=CCC(=O)O1 | inactive | –
18 | CC(=O)OC1CCCCC1 | inactive | –
19 | CCC(C)C(=O)OC (configuration not stated) | inactive | –
20 | C#CC(O)CCC (configuration not stated) | inactive | –
21 | CC(C)=CCCC(C)CCOC(=O)C(C)C (configuration not stated) | inactive | –
22 | CCCCCCCOC(=O)c1ccccc1C(=O)OCCCCCCC | inactive | –
23 | CS(C)(=O)=O | inactive | –
24 | CCc1ccc(C)nc1 | inactive | –
25 | CC1CCCCC1 | inactive | –
26 | O=c1cccc[nH]1 | inactive | –
27 | CCOC(=O)CC(C)O (configuration not stated) | inactive | –
28 | CN(C)CCN1CCOCC1 | inactive | –
29 | CCOC(=O)CN | inactive | –
30 | CC1(C)C(=O)N(CO)C(=O)N1CO | inactive | –
31 | CCOB(OCC)OCC | inactive | –

target: Retinoic acid receptor RXR-alpha (Homo sapiens) (UniProt P19793); assay: qHTS assay to identify small molecule agonists of the RXR signaling pathway (AID 1159527); details: HEK293T RXRa-UAS-bla, beta-lactamase ratio, 16 h; series mostly up to 76.8 µM; further: nearly all actives have a fitted effect of over 35% in size
How it was run: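 Beta-lactamase reporter assay, agonist format. Engineered HEK 293T line, charcoal-stripped FBS at 2%, overnight (16 hr) exposure, fluorescence at 460 and 530 nm after 405 nm excitation.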

Chain of Retinoic acid receptor RXR-alpha (Homo sapiens) (P19793 whole entry, looked up): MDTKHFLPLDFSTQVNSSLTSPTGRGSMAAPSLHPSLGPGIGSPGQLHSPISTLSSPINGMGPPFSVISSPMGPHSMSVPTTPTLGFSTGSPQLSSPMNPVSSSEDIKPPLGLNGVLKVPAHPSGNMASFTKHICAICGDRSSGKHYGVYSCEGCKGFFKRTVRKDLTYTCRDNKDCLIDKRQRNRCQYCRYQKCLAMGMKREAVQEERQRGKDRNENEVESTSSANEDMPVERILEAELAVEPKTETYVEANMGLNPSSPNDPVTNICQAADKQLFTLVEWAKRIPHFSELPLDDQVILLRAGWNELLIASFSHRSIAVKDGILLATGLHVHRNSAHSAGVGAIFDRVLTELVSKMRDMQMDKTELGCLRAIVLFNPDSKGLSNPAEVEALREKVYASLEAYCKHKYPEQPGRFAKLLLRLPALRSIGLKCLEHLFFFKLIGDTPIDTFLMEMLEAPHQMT

Row | SMILES | Potency | activation
32 | CCO[Si](C)(C)OCC | inactive | –
33 | C=CC(C)C#N (configuration not stated) | inactive | –
34 | COc1cccc(O)c1 | inactive | –
35 | CCOCOCC | inactive | –
36 | Cc1cnccn1 | inactive | –
37 | Clc1cc(Cl)c(-c2c(Cl)c(Cl)cc(Cl)c2Cl)cc1Cl | inactive | –
38 | Cn1cccc1 | inactive | –
39 | O=C1OC(=O)c2ccc3c4c(ccc1c24)C(=O)OC3=O | inactive | –
40 | CCCCCCCCC(C)=O | inactive | –
41 | CC1=CP(=O)(c2ccccc2)CC1 (configuration not stated) | inactive | –
42 | O=S(=O)(O)c1cc(S(=O)(=O)O)c2ccc3c(S(=O)(=O)O)cc(S(=O)(=O)O)c4ccc1c2c43 | – | -3.71% [at 15.8 µM] (inactive)
43 | CCCCCCCC(=O)OCC | inactive | –
44 | CCN(CC)c1cccc(C)c1 | inactive | –
45 | CCCCCCCCCCCCCCCCCO | – | 2.15% [at 15.8 µM] (inactive)
46 | Cc1cccc(N(C)C)c1 | inactive | –
47 | CN1CN(C)CN(C)C1 | inactive | –

Row | SMILES | Potency | activation
48 | CC1=CCC(=O)O1 | inactive | –
49 | CC(=O)OC1CCCCC1 | inactive | –
50 | CCC(C)C(=O)OC (configuration not stated) | inactive | –
51 | C#CC(O)CCC (configuration not stated) | inactive | –
52 | CC(C)=CCCC(C)CCOC(=O)C(C)C (configuration not stated) | inactive | –
53 | CCCCCCCOC(=O)c1ccccc1C(=O)OCCCCCCC | inactive | –
54 | CS(C)(=O)=O | inactive | –
55 | CCc1ccc(C)nc1 | inactive | –
56 | CC1CCCCC1 | inactive | –
57 | O=c1cccc[nH]1 | inactive | –
58 | CCOC(=O)CC(C)O (configuration not stated) | inactive | –
59 | CN(C)CCN1CCOCC1 | inactive | –
60 | CCOC(=O)CN | inactive | –
61 | CC1(C)C(=O)N(CO)C(=O)N1CO | inactive | –
62 | CCOB(OCC)OCC | inactive | –
